Structures are written as SMILES. Several values for one entry are separate records, joined by “and”; a condition that tells them apart may be missing. Equal values may be shown once. Results filed as inconclusive are left out. The source holds several records for some structures; these can differ, active in one and inactive in another. Activity calls are given as the source filed them. Rule for the calls: active = hit-call score of the fitted dose curve at least 0.9, where 1 is the maximum; inconclusive = response in the unintended direction; inactive = score below 0.9.

The assay in a line: TOX21_p53_BLA_p2_viability: Viability Assessment in the Tox21 HCT-116 p53 Agonism Beta-lactamase Assay, Phase 2 (AID 2283591).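 Note: compound exposure lasted 16 h at 37 °C; actives lower the ATP signal meaning cytotoxicity.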 The source says: TOX21_p53_BLA_p2 is a cell-based, single-readout assay that uses HCT116, a human intestinal cell line, […] in a 1536-well plate.TOX21_p53_BLA_p2_viability is an assay readout measuring cellular ATP content and detected with CellTiter-Glo Luciferase-coupled ATP quantitation.TOX21_p53_BLA_p2_viability used a type of viability reporter where loss-of-signal activity can be used to understand changes in the cell viability. Furthermore, this assay endpoint can be referred to as a secondary readout, because this assay has produced multiple assay endpoints where this one serves a viability function. To generalize the intended target to other relatable targets, this assay endpoint is annotated to the cell cycle intended target family, where the subfamily is cytotoxicity.
Thawing Method: Place 14 mL of pre-warmed thaw medium into a 15 mL of conical tub. Remove the vial of cells to be thawed from liquid nitrogen and thaw rapidly by placing at 37C in a water bath with gentle agitation for 1-2 minutes. Decontaminate the vial by wiping with 70% ethanol before opening in a biological safety cabinet. Transfer the vial contents drop-wise into 14 mL of thaw medium in a sterile 15-mL conical tub. Centrifuge cells at 900 rpm for 4 minutes and resuspend in thaw medium. Transfer contents to the T75 tissue culture flask containing Thaw Medium and place flask in a humidified 37C/5% CO2 incubator. Switch to growth medium at first passage.Propagation Method: Aspirate medium, rinse once in DPBS, add 0.25% Trypsin/EDTA and swirl to coat the cell evenly. Add an equal volume of Growth Medium to inactivate Trypsin after 2-3 minutes incubation at 37C. Centrifuge cells at 900 rpm for 4 minutes and resuspend in growth medium. Cell should be passage or fed at least twice a week.Assay Protocol: Harvest cells from culture in growth medium and resuspend in assay medium. 2.2 Dispense 4000 cells/5 uL/well into 1536-well black/clear bottom plates using a Multidrop dispenser. After the cells were incubated at 37C for 5 hours, 23 nL of compounds dissolved in DMSO were transferred to the assay plate by a PinTool resulting in a 217-fold dilution. Incubate the plates for 16 hours at 37C, 5% CO2. Add 1 uL of 6X LiveBLAzer FRET B/G (CCF4-AM) Substrate Mixture to each well using a BioRAPTR dispenser and incubate the plates at room temperature for 2 hours. Measure fluorescence intensity at 460 and 530 nm emission and 405 nm excitation by an Envision detector. Data is expressed as the ratio of 460nm/530nm emissions. Add 4 uL of Cell-titer Glo to each well using BioRAPTR and incubate the plates at room temperature for […]. For cell viability readout that measures cytotoxicity, 4 ul/well of CellTiter-Glo reagent was added into the assay plates using a Flying Reagent Dispenser. After 30 min incubation at room temperature, the luminescence intensity in the plates was measured using a ViewLux plate reader.
Broadly, the AC50 is the concentration at which the activity in the assay is half-maximal. In the case of `O=C(Nc1ccc(Br)cc1)c1cc(Br)cc(Br)c1O`, the half-maximal activity concentration (AC50) was 0.391 µM (active) and the result was inactive.
Turning to `Cc1cc(Cl)ccc1OC(C)C(=O)O` (stereo not given), the outcome was inactive.
On the same count and under the same terms, the same measure for `O=C1C[C@@H]2OCC=C3CN4CC[C@]56c7ccccc7N1[C@H]5[C@H]2[C@H]3C[C@H]46`: “inactive”; for `CCN(CCO)CCO`: “inactive”.
On the same count and under the same terms, the same measure for `c1ccc(-c2cccc(-c3ccccc3)c2)cc1`: “inactive”.
Take `C=CC(=O)OCC(COC(=O)C=C)(COC(=O)C=C)COC(=O)C=C`: the concentration at half-maximal activity (AC50) was 16.6 µM (active).
Consider `CCN(N=O)C(N)=O`, for which the molecule was classed as inactive.
Take `C[CH2][Hg][S]c1ccccc1C(=O)O`: the AC50 is 32 µM (active) and 18.4 µM (active).
Turning to `CCOC(=O)C(SP(=S)(OC)OC)c1ccccc1` (stereo not given), the molecule was classed as inactive.
Turning to `CN(N=O)C(N)=O`, the molecule was classed as inactive.
As to `OC(c1ccc(Cl)cc1)(c1ccc(Cl)cc1)c1cccnc1`, the AC50 is 46.1 µM (active).
As to `Cc1c([N+](=O)[O-])c(C)c([N+](=O)[O-])c(C(C)(C)C)c1[N+](=O)[O-]`, the outcome was inactive.
In the case of `CCC[CH2][Sn]([Cl])([Cl])[CH2]CCC`, the AC50 is 552 nM (active) and 2.76 µM (active).
On the same count and under the same terms, the same measure for `OCC(c1ccc(Cl)cc1)c1ccc(Cl)cc1`: 69.5 µM (active).
As for `O=C(Cl)OCCOCCOC(=O)Cl`, the molecule was classed as inactive.
On the same count and under the same terms, as for `ClCCCCl`, the entry is “inactive”; as for `CCOP(=S)(OCC)O/N=C(\C#N)c1ccccc1`, “inactive”; as for `O=C(Cc1ccccc1)OCCc1ccccc1`, “inactive”.
On the same count and under the same terms, as for `O=C(NC(=O)c1c(F)cccc1F)Nc1cc(Cl)c(OC(F)(F)C(F)C(F)(F)F)cc1Cl` (stereo not given), the entry is “inactive”; as for `CCCCCCCCCCCCCCC(Br)C(=O)O` (stereo not given), “inactive”.
On the same count and under the same terms, the same measure for `O=S1(=O)OC(c2cc(Br)c(O)c(Br)c2)(c2cc(Br)c(O)c(Br)c2)c2ccccc21`: “inactive”.
As to `O=c1oc2ccccc2c(O)c1C(CC(O)c1ccc(-c2ccc(Br)cc2)cc1)c1ccccc1` (stereo not given), the AC50 is 6.09 µM (active) and the molecule was classed as inactive.
On to `Cc1cc(Cl)ccc1OCCCC(=O)O`, for which the outcome was inactive.
Still for that read-out and setting: as for `CC1(C)[C@H](/C=C2\CCSC2=O)[C@@H]1C(=O)OCc1coc(Cc2ccccc2)c1`, the entry is “inactive”; as for `CCOc1cc(C=O)ccc1O`, “inactive”.
The same measure, in the same setting: as for `O=[N+]([O-])c1cc([As](=O)(O)O)ccc1O`, the entry is “inactive”.
Regarding `Cc1cc(SCc2sc(-c3ccc(C(F)(F)F)c(F)c3)nc2C)ccc1OCC(=O)O`, the AC50 was 15.2 µM (active).
As for `C=C(C)C(=O)OCC(CC)CCCC` (stereo not given), the call was inactive.
Same read-out and setting: as for `CCCCC(CC)C(=O)Cl` (stereo not given), the entry is “inactive”; as for `Cc1cc(C(C)(C)c2ccc(O)c(C)c2)ccc1O`, “inactive”.
Turning to `O=c1[nH]c2ccccc2n1C1CCN(CCCC(c2ccc(F)cc2)c2ccc(F)cc2)CC1`, the AC50 is 13.8 µM (active) and 30.1 µM (active).
As to `Cc1cccc(N=Nc2ccc(N(C)C)cc2)c1`, the outcome was inactive.
Still for that read-out and setting: the same measure for `O=[N+]([O-])c1cccc2ccccc12`: “inactive”; for `Cc1ccccc1OP(=O)(Oc1ccccc1C)Oc1ccccc1C`: “inactive”.
On the same count and under the same terms, as for `Cc1cc(Cl)ccc1O`, the entry is “inactive”; as for `CCC(C)(C#N)N=NC(C)(C#N)CC` (stereo not given), “inactive”.
Same read-out and setting: as for `Brc1ccc(Br)cc1`, the entry is “inactive”.
Consider `CN(C)c1ccc(N=O)cc1`, for which the AC50 is 70.1 µM (active) and 70.5 µM (active).

For the origin of these results see PubChem BioAssay (EPA / NIEHS).
